Among the data in the supplement of paper PMC6555819 are PBM binding z-score values, retold here.

The test concerns RARb:RXRa (NR concentration 270 nM, RXRa partner concentration 90 nM). Kind of test: PBM binding z-score (relative to random genomic background probes); higher = stronger binding; sequences stand for … in GC…GCGATTGACAGCGTAGAATGAAGG
The method in brief:
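For binding z-scores, the reference was random background probes on custom Agilent 4×180K protein-binding microarrays. These arrays were incubated 1 h with ligand-free nuclear receptor dimers in PBS pH 7.4, 2% milk, 0.02% Triton X-100, 1 mM DTT, 0.2 mg/mL BSA and 0.4 mg/ml salmon testes DNA. Fluorescence was scanned after antibody detection of each partner (one per run) and regression-normalized.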
As to AGTCGAAGTTCACTAGGTAACGTAAGATTCAGCT, the PBM binding z-score stood at 2.91.

Take GCTAGTTGGTCCGTAAAAGGTCACACACCGGTCG: the PBM binding z-score worked out at 3.99.

For the sequence CGAACTAGGTCAGAACAGGACAGTGAAGGATGAT, the PBM binding z-score was 2.77.

In turn, CGAAATAGGTCAGAACAGGACAGTGAAGGATGAT had a PBM binding z-score of 3.71.

In turn, TAGCCTAGGTCATTCTGGGGCCAGTATAGAAAGC showed a PBM binding z-score of 3.67.

In the case of ATACCAAGGTGATCGTGACGTCGTTGATACTAAC, the PBM binding z-score turned out to be 0.752.

Sequence CGTCCAAGGTCAAGGTTAGTGAAAGAGACTCGAA displayed a PBM binding z-score of 5.07.

TCGAGTAGGTTAGTCGGGGGATTCAGCCAACATA came in with a PBM binding z-score of 0.779.

GCTCGGAGGGCAAGGTCAGAGCTTTGTCCGTAGA had a PBM binding z-score of 3.76.

In turn, CCGAGTAGGTTATGGGGCATTCATGCAACGGTGA came in with a PBM binding z-score of 0.981.

With ACTAGCAGTCCAAGGGTCACTCAAGATTAGTCCG, the PBM binding z-score turned out to be 3.35.

Regarding ATCGAAAGGTCCTGAGGTGAGTATACAGAAAGGC, the PBM binding z-score was found to be 1.12.

For AGTCAAAGTTCACTTGGTAACGTAAGATTCAGCT, the PBM binding z-score is 4.58.

As for TCTAGCACGCCAGAGGGTCACTCAAGAGGTACGG, the PBM binding z-score was 2.04.

For the sequence CCAACTAGGTCAAGGTCAAAGTCGGTTTGTGCCA, the PBM binding z-score stood at 5.3.

Sequence TCAGACAGGTGAAGGTAACACAGGTACGCAGTCG showed a PBM binding z-score of 1.32.

As for TTACCAAGGTGAGCTGAGGTCGTCGATCCAACTC, the PBM binding z-score was found to be 1.8.

With TCATATAGGTAAATGCTAGGTGAGAGTCCGATCT, the PBM binding z-score was 0.218.

On to TCTTGTAGATTAAAGGTTAAGAAAGCCGAAGCCT, for which the PBM binding z-score was determined as 1.53.

In the case of TCAGACAGGTGCAGGTAACTCAGGTACGCAGTCG, the PBM binding z-score was determined as 0.311.

On to CGTCAAAGTTCAACTAAAGTAACGTAAAGCACGC, for which the PBM binding z-score turned out to be 5.28.

Turning to AATACAGGGTCACTAGGCCAGACTAGGTACGAAT, the PBM binding z-score came to 4.3.

The sequence TTACCATGGTGAGCTGAGGTCGTTGATCCAACTC registered a PBM binding z-score of 0.272.

As for CAGCCTAGGTCAGGGCCAGTAAAGGAGGAACGTT, the PBM binding z-score came out at 3.49.

TCTTGTAGATCAATAGAGTTTAAGAAAGTGCGCT registered a PBM binding z-score of 0.375.

TCGAGGAGGTTACCAATGGGGCATTCAGCTTTCT showed a PBM binding z-score of 1.67.

CGTCCAAGGTCAGAGATGTCAGTGAATGCCGAGT registered a PBM binding z-score of 4.54.

In turn, CACACTAGGTCACGAAAGGTCAAAGTCGAATGAC returned a PBM binding z-score of 5.97.

In the case of GATACAGGGTCAGCTAGAGGCAAGAGTATGGAAA, the PBM binding z-score came out at 3.97.

For CGAACTAGGTCACAACAGGACAGTGAAGGATGAT, the PBM binding z-score was found to be 3.79.

ATATGTAGGTTTAGGGTCATTCAGGTTGGTTCGC returned a PBM binding z-score of 2.79.

In turn, CCGACTGGGGCAAGGTTAGCATAACGCACAGCCA came in with a PBM binding z-score of 1.22.

As for CGTCCAAGGTCATCGGAGGTCAGTGAAGACAGAT, the PBM binding z-score turned out to be 5.5.

In turn, TCTCGGAGGACACGAAAGGTCAGAGTTCGACATC yielded a PBM binding z-score of 4.16.

The sequence CCTACTGGCCCACGAAAGGTCATTGATTCAGTGA had a PBM binding z-score of 3.94.

In turn, TCATATAGGTAAAGGCGAAAGTCGAACGATATGA showed a PBM binding z-score of 0.399.

CAAACTAGGTCAGAGAGGTCAAAGTCCGTGCGTA came in with a PBM binding z-score of 4.84.

In turn, TAGCCTAGGTCAGATCGGGCCAGTATCCGCTATA yielded a PBM binding z-score of 3.02.

CTCGAAAGGCCGGTTGAGGTGAGTATACGGATAA registered a PBM binding z-score of 0.703.
